PubChem BioAssay AID463173 (ICCB-Longwood Screening Facility, Harvard Medical School, 2010)
In all, about 52,000 compounds went through this assay and about 1,700 (3.3%) were called active. The sample holds actives, similar compounds and a random draw of the others, so the mix is not that of the screen. Cut-off read from the data, not from the text of the source: active = survival mostly below about 52% (no sharp cut-off); inactive = mostly above about 56%.

These compounds were tested on Wild type (assay: S. aureus survival, RN4220 and DeltatarO strains – OD600, teichoic acid synthesis inhibitors, primary screen (AID 463173)). Conditions: S. aureus RN4220 wild type/DeltatarO growth, OD600, 18 h, hits give low values, screened at 18.75 µg/mL (by protocol).

Structure (SMILES)	survival
CC(C)(C)OC(=O)N1CCC(c2nnc(SCc3ccccc3F)o2)CC1	73% (inactive)
Cc1cc(C)cc(NC(=O)CCS(=O)(=O)c2cccc3nsnc23)c1	64% (inactive)
COc1ccccc1OCCCn1c(C2CC(=O)N(c3ccccc3Cl)C2)nc2ccccc21 (configuration not stated)	93% (inactive)
Cc1ccccc1NCc1nc2ccccc2n1CCOc1ccccc1	-20% (active)
CC1CCC(Nc2nc3c(-c4ccc(Cl)cc4)nnn3c3ccccc23)CC1 (configuration not stated)	25% (inactive)
CCOC(=O)c1cnc2c(ccc3ccccc32)c1Nc1ccc(OC)c(OC)c1	5% (active)
CCCOc1ccc(C2C(=O)N(C3CCCCCC3)CC(=O)N2CCC)cc1OC (configuration not stated)	-6% (active)
COc1ccc(S(=O)(=O)Nc2ccc(-c3cn4c(C)csc4n3)cc2)cc1	78% (inactive)
O=C(c1ccco1)n1nc(-c2ccccc2)nc1NCc1ccc(F)cc1	73% (inactive)
Cn1c(=O)n(C)c2cc(N3CCOCC3)c(NS(=O)(=O)c3ccc(Br)cc3)cc21	82% (inactive)
CCOC(=O)c1ccc(NC(=O)CC2C(=O)N(c3ccccc3)C(=O)N2Cc2ccc(C)cc2)cc1 (configuration not stated)	58% (inactive)
CC(C)c1cc2cc(/C=C/C(=O)O)c(O)cc2o1	39% (inactive)
CCCCC(=O)OC1=C(C(=O)c2ccccc2)N(CCC)S(=O)(=O)c2ccccc21	43% (inactive)
CC1=C(C(=O)Nc2cccc(C(F)(F)F)c2)C2(CCCCCC2)OC1=O	0% (active)
Cc1ccc(C(=O)CC2(O)C(=O)N(Cc3ccccc3)c3ccccc32)c(C)c1 (configuration not stated)	20% (inactive)
O=C(CCc1ccccc1)NCc1nc2cccnc2n1Cc1ccc(F)cc1	-6% (active)
COc1cccc(CNC(=O)CCS(=O)(=O)c2ccc3c(c2)CC(C)N3C(=O)C2CC2)c1 (configuration not stated)	-3% (active)
COc1ccc(-c2noc(C(C)NC(=O)c3ccco3)n2)cc1 (configuration not stated)	107% (inactive)
O=C(NCc1cccc(F)c1)c1ccc(NC(=O)c2nsc3ccccc23)cc1	-4% (active)
CCn1c(C(=O)NCc2ccc(C)cc2)cc2sc(Cl)cc21	78% (inactive)
CCOc1ccc(NC(=O)N(Cc2c[nH]c3ccccc23)C2CCCCCC2)cc1	83% (inactive)
CCCCNc1nc2c(S(=O)(=O)c3ccc(Cl)cc3)nnn2c2ccsc12	89% (inactive)
COc1ccc(NC(=O)CSc2nc3ccccc3nc2N2CCC(C)CC2)cc1	45% (inactive)

Structure (SMILES)	survival
COc1ccccc1C(=O)Nc1cccc(C(=O)OCc2cc(=O)n3ccsc3n2)c1	-6% (active)
N#Cc1cccc(NC(=O)C2CCN(c3cnccn3)CC2)c1	105% (inactive)
Cc1ccc(-n2ncc(C(=O)NCc3ccc4c(c3)OCO4)c2C2CCN(C(=O)OC(C)(C)C)CC2)cc1C	82% (inactive)
COc1ccc(C)cc1NC(=O)NCc1cccn1Cc1ccccc1	98% (inactive)
CC1CCN(S(=O)(=O)c2cc(C(=O)Nc3ccc(Br)cc3F)n(C)c2)CC1	77% (inactive)
CCOc1ccccc1NC(=O)Cn1c(=O)ccc2cc(S(=O)(=O)N3CCC(C)CC3)ccc21	65% (inactive)
COc1ccc(NC(=O)CCc2nc3cccnc3n2-c2ccccc2)c(OC)c1	68% (inactive)
O=C(CSc1nnc(-c2ccc(F)cc2)o1)N1CCCc2ccccc21	66% (inactive)
COc1ccc(CCN2CC(C(=O)NCCc3ccc(C)cc3)CC2=O)cc1OC (configuration not stated)	60% (inactive)
Nc1ccc2nc(SCCOc3ccccc3)sc2c1	108% (inactive)
Cc1ccc(C(=O)c2cn(Cc3ccc(Cl)cc3)c3nc(C)ccc3c2=O)cc1	53% (inactive)
COc1ccc(Br)cc1CNC(=O)c1cc(=O)[nH]c2ccc(S(=O)(=O)N3CCCCC3C)cc12 (configuration not stated)	105% (inactive)
CCOc1ccccc1-c1noc(CSc2nnc(-c3ccccc3)n2-c2ccc(F)cc2)n1	117% (inactive)
NCCC(=O)N1c2ccccc2Sc2ccc(Cl)cc21	104% (inactive)
CCn1cc(C(=O)NCc2ccc(C)cc2)c(=O)c2cc(S(=O)(=O)N3CCC(C)CC3)ccc21	128% (inactive)
CC1=C(c2ccc(C(C)C)cc2)S(=O)(=O)N=C1N1CCC(C(=O)NCc2ccc(C)o2)CC1	63% (inactive)
CCC(C(=O)NCCc1ccc(OC)c(OC)c1)n1nc(C)c2sc3ccccc3c2c1=O (configuration not stated)	79% (inactive)
COc1ccc(Cc2nnc(C(=O)NCCCN3CCN(c4ccccc4F)CC3)o2)cc1OC	87% (inactive)
CCc1ccccc1NC(=O)Nc1cc(C(=O)NCc2ccc(OC)cc2)ccc1N1CCCC1	128% (inactive)
COc1ccccc1NC(=O)c1cc2c(C)nn(-c3ccccc3)c2s1	1% (active)
Cc1cc2c(cc1S(=O)(=O)N(C)CC(=O)Nc1ccc(C#N)cc1)OCC(=O)N2	64% (inactive)
COc1cccc(NS(=O)(=O)c2ccc3[nH]cc(C(=O)NC4CCCCC4)c(=O)c3c2)c1	50% (inactive)
N=c1n(CCN2CCCCC2)c2ccccc2n1CC(O)COc1ccc(Cl)cc1Cl (configuration not stated)	-3% (active)

Structure (SMILES)	survival
O=C(Nc1cccc(F)c1)c1cnc2sc(N3CCCC3)nn2c1=O	74% (inactive)
CC(C)(C)C(=O)NCCc1nc2ccccc2n1CCCCOc1ccc(Cl)cc1	28% (inactive)
COc1cc2c(cc1OC)n(CC(=O)c1cc(C)ccc1C)c(=O)n1nc(CCn3nc(C)cc3C)nc21	71% (inactive)
COc1ccc(OC)c(NC(=O)C2=C(C)C(=O)OC23CCN(C(C)C)CC3)c1	0% (active)
Cc1ccc(NC(=O)CN2CCSc3ccc(S(=O)(=O)N4CCCC4)cc32)cc1	98% (inactive)
O=C(NCc1ccccc1Cl)c1ccc(CSCc2ccccc2Cl)o1	66% (inactive)
Cc1ccc(NC(=O)CCCn2nc(C)c3c(C)n(-c4ccccc4)nc3c2=O)c(Cl)c1	113% (inactive)
CCCCN(CC)CCCNC(=O)c1ccc2c(c1)NC(=O)CN2C	57% (inactive)
COC(=O)c1ccc(NC(=O)CN2C(=O)c3cccc4cccc2c34)cc1	85% (inactive)
C=Cc1ccc(Cn2c(=O)n(-c3cccc(Cl)c3)c(=O)c3c4c(sc32)CN(C(C)=O)CC4)cc1	81% (inactive)
CCc1nnc(SC(CC)C(=O)NCCOC)c2cc3occc3n12 (configuration not stated)	105% (inactive)
Cc1ccc(Cn2cc(C(=O)c3ccc(C)cc3)c(=O)c3ccc(C)nc32)cc1	20% (active)
NC(=O)C1CCCN1S(=O)(=O)c1ccc(F)cc1 (configuration not stated)	110% (inactive)
CCCCN1C(=O)C(O)(CC(=O)c2ccc(CC)cc2)c2cc(Br)ccc21 (configuration not stated)	2% (active)
CCCCCN1C(C(=O)c2ccccc2)=C(OC(=O)CC)c2ccccc2S1(=O)=O	-4% (active)
CCOC(=O)c1c(NC(=O)CN(CC)CC)sc2c1CCC/C2=N\O	112% (inactive)
COc1ccc(NC(=O)C(Cc2ccccc2)n2cccc2)cc1OC (configuration not stated)	82% (inactive)
CCC/C(O)=C1\C(=O)CC(C)(C)CC1=Nc1ccncc1	115% (inactive)
CC(=O)N1c2c(cc(Br)cc2S(=O)(=O)N2CCN(c3ccccc3)CC2)CC1C (configuration not stated)	98% (inactive)
O=C(CSC1=Nc2ccccc2N=C(c2ccc(F)cc2)C1)NCc1ccc(F)cc1	83% (inactive)
Cc1ccc(Cl)cc1N(C)C(=O)c1noc2c1CCCCC2	65% (inactive)
O=c1n(Cc2ccc(F)cc2)nc2n1-c1cc(Cl)ccc1OC2	76% (inactive)
COc1ccc(N2CCN(c3ncccc3-c3nc(-c4ccccc4C)no3)CC2)cc1	87% (inactive)

Structure (SMILES)	survival
CCN(CC)S(=O)(=O)c1ccc(NC(=O)[C@H](CSCc2ccccc2)N2Cc3ccccc3C2=O)cc1	130% (inactive)
COc1ccc(-c2cc(C(=O)Oc3ccc(C)cc3)c3cc(C)ccc3n2)cc1	22% (inactive)
O=C(CCN1CCOCC1)N1N=C(c2ccccc2)CC1c1ccco1 (configuration not stated)	104% (inactive)
CCc1ccc(CNC(=O)CN2C(=O)CSc3c2c(C)nn3-c2ccccc2)cc1	125% (inactive)
Cc1cccc(N(C)C(=O)Cn2cnc3nc4c(cc3c2=O)CCCC4)c1	-1% (active)
COc1ccc(CCNC(=O)CCc2c(C)c3cc4c(C)coc4c(C)c3oc2=O)cc1OC	105% (inactive)
Cc1nc2ccn(Cc3cccs3)c(=O)c2cc1C(=O)Nc1ccccc1	91% (inactive)
O=C(CN1C(=O)CSC1=O)NC1CCCCC1	104% (inactive)
Cc1cc(C)cc(Nc2nc3cc(Cl)c(Cl)cc3nc2-n2nc(C)cc2C)c1	81% (inactive)
CCSc1nc2sc3c(c2c(=O)n1-c1ccc(C)c(Cl)c1)CCN(C(C)=O)C3	70% (inactive)
Cc1cccc(NC(=O)C2CCN(c3nnc(-n4c(C)ccc4C)s3)CC2)c1C	132% (inactive)
CC(C)c1ccc(NC(=O)c2ccc(CN3CC(=O)N4CCCCC4C3=O)cc2)cc1 (configuration not stated)	90% (inactive)
Cc1ccccc1Cn1c(COc2ccc(Cl)cc2)nc2ccccc21	130% (inactive)
C=CCc1ccccc1OCCSc1nc(-c2ccccc2F)nc2cc(=O)[nH]n12	80% (inactive)
Cc1ccc2oc(-c3cc(NC(=O)c4oc5ccccc5c4C)ccc3Cl)nc2c1	81% (inactive)
Cc1ccc(CNC(=O)Cn2c(SCC(=O)Nc3ccc(F)cc3)nc3ccccc32)cc1	131% (inactive)
Cc1ccc(COC(=O)c2[nH]c3c(c2C)C(=O)CC(c2ccc(Cl)cc2)C3)cc1 (configuration not stated)	84% (inactive)
O=C(c1nc(-c2ccc(Cl)cc2)n2c1CCCCC2)N1CCN(c2ccccc2F)CC1	68% (inactive)
O=C(CSc1nnc(-c2ccccc2)o1)N1CCCc2ccccc21	68% (inactive)
CCS(=O)(=O)N1CCc2cc(C(=O)Nc3ccc(OC)cc3OC)ccc21	88% (inactive)
CCN(C(=O)CCc1nc(-c2ccc(C)cc2)no1)c1cc(C)ccc1C	0% (active)
O=S(=O)(NCc1nc2cccnc2n1Cc1ccc(F)cc1)c1ccc(Cl)s1	-6% (active)
Cc1ccc(-n2ncc3c(NCc4ccccc4)ncnc32)cc1C	67% (inactive)
